Compounds without any hit were thinned out: in the full panel of roughly 83,000, 20% have a hit.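 Note: values are percent growth. 100 is the growth of untreated cells, values between 100 and 0 indicate rising inhibition; between -100 and 0 indicates cell death.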 Calls of active or inactive are those of the source. The calls were made as follows: active = growth percent below 10; inactive = the rest.
What was measured:
Test in all cases: NCI-60 one-dose screen, 48 h (100 = growth as untreated, 0 = no growth, -100 = all killed)
Settings in all cases: 10 µM unless noted
T-47D breast = system: T-47D breast
BT-549 breast = system: BT-549 breast
MDA-MB-435 melanoma = system: MDA-MB-435 melanoma
SW-620 colon = system: SW-620 colon
MCF7 breast = system: MCF7 breast
HCT-116 colon = system: HCT-116 colon
HCC-2998 colon = system: HCC-2998 colon
KM12 colon = system: KM12 colon

Measured: growth

O=C1/C(=C/c2ccccc2O)CC/C1=C\c1ccccc1O
inactive: T-47D breast 47.3% | MDA-MB-435 melanoma 26.4% | SW-620 colon 55.1% | MCF7 breast 24.3% | HCT-116 colon 16.7% | HCC-2998 colon 104% | KM12 colon 75.7%
active: BT-549 breast 2%

CCCNc1nc2ccccc2c2c1S(=O)(=O)c1ccc(Cl)cc1C2=O
active: T-47D breast -1.34% | SW-620 colon -4.27% | MCF7 breast 8.27% | HCT-116 colon 5.94%
inactive: BT-549 breast 23% | MDA-MB-435 melanoma 12.2% | HCC-2998 colon 16.2% | KM12 colon 17.1%

COc1ccc(C(=O)N2c3ccccc3Sc3ccccc32)c(OC)c1
inactive: T-47D breast 41.5% | BT-549 breast 16.9% | SW-620 colon 24.8% | MCF7 breast 19.9% | HCC-2998 colon 12.8% | KM12 colon 14.3%
active: MDA-MB-435 melanoma -43% | HCT-116 colon 9.42%

Cc1ccc(C2=Nc3c(N)ncnc3NC(c3cccc(Nc4ccnc5cc(C(F)(F)F)ccc45)c3)C2)cc1 (stereo unspecified)
active: MDA-MB-435 melanoma -55.4% | MCF7 breast 8.09%
inactive: T-47D breast 38.4% | BT-549 breast 53.6% | SW-620 colon 12.3% | HCT-116 colon 12.6% | HCC-2998 colon 31% | KM12 colon 15.9%

COC(=O)c1c2c(c(C)[n+]([O-])c1C)C(=O)C(NCc1cccc(OC)c1)=CC2=O
active: MDA-MB-435 melanoma -70.6% | SW-620 colon 7.85% | MCF7 breast 0.247% | HCT-116 colon 1.61%
inactive: T-47D breast 11.5% | BT-549 breast 57.5% | HCC-2998 colon 22.3% | KM12 colon 22%

COCCn1cc(-c2nc(-c3cc4cccnc4[nH]3)cs2)c2cc(OC)ccc21
active: T-47D breast -12.4% | BT-549 breast 1.78% | MCF7 breast 0.765% | KM12 colon 1.17%
inactive: MDA-MB-435 melanoma 52.4% | SW-620 colon 48.4% | HCT-116 colon 30.3% | HCC-2998 colon 57.6%

O=c1c2ccccc2n2cnc3ccc(Cl)c1c32
inactive: T-47D breast 54.4% | BT-549 breast 75.4% | MDA-MB-435 melanoma 90.5% | SW-620 colon 79.2% | MCF7 breast 75% | HCT-116 colon 65.7% | HCC-2998 colon 103% | KM12 colon 84.3%

COc1cc(OCc2cccc(Br)c2C)cc(OC)c1C=O
inactive: T-47D breast 37.8% | BT-549 breast 70.9% | MDA-MB-435 melanoma 87.8% | SW-620 colon 88.6% | MCF7 breast 63.9% | HCT-116 colon 68% | HCC-2998 colon 96.5% | KM12 colon 94.5%

Cn1c(=O)c2nc(/C=C/c3ccccc3)c(=O)[nH]c2n(C)c1=S
inactive: T-47D breast 104% | BT-549 breast 110% | MDA-MB-435 melanoma 103% | SW-620 colon 98.9% | MCF7 breast 93.9% | HCT-116 colon 105% | HCC-2998 colon 106% | KM12 colon 104%

O=C(N/N=C/c1ccc(Cl)cc1)c1[nH]c2ccc(Cl)cc2c1-c1ccccc1
active: MDA-MB-435 melanoma -33.3% | HCT-116 colon 7.64% | KM12 colon 4.94%
inactive: T-47D breast 73.9% | BT-549 breast 10.2% | SW-620 colon 37.5% | MCF7 breast 13.5% | HCC-2998 colon 26.4%

CCCNC(=O)Nc1ccc2cc3ccc(NC(=O)NCCC)cc3nc2c1
inactive: T-47D breast 46.6% | BT-549 breast 82.1% | MDA-MB-435 melanoma 77.4% | SW-620 colon 92% | MCF7 breast 62.6% | HCT-116 colon 76.3% | HCC-2998 colon 98.4% | KM12 colon 70.9%

NC(Cc1ccc(O)c([N+](=O)[O-])c1)C(=O)O (stereo unspecified)
inactive: T-47D breast 103% | BT-549 breast 96.9% | MDA-MB-435 melanoma 112% | SW-620 colon 104% | MCF7 breast 98% | HCT-116 colon 98.5% | HCC-2998 colon 99.6% | KM12 colon 103%

O=S(=O)(NCCNc1nccc(-c2c(-c3ccc(F)c(O)c3)nc3sccn23)n1)c1ccc(O)cc1
active: T-47D breast 6.97% | MDA-MB-435 melanoma 9.31%
inactive: BT-549 breast 55.1% | SW-620 colon 67.1% | MCF7 breast 27.6% | HCT-116 colon 30.4% | HCC-2998 colon 76.5% | KM12 colon 13.9%

CCOC(=O)c1ccc2c(c1)nc(-c1ccccc1)n2C1CCCCC1
inactive: T-47D breast 66.8% | BT-549 breast 93% | MDA-MB-435 melanoma 102% | SW-620 colon 111% | MCF7 breast 93.3% | HCT-116 colon 63.7% | HCC-2998 colon 91.6% | KM12 colon 95.1%

c1ccc2cc(C[n+]3ccn(CCCCCCCCCCn4cc[n+](Cc5ccc6ccccc6c5)c4)c3)ccc2c1
active: T-47D breast -0.597% | BT-549 breast -39.6% | KM12 colon -5.93%
inactive: MDA-MB-435 melanoma 18.2% | SW-620 colon 23.2% | MCF7 breast 15.7% | HCT-116 colon 13.3% | HCC-2998 colon 25.2%

O=C(c1ccccc1)c1ccc(C2CCCCC2)cc1
inactive: T-47D breast 85.7% | BT-549 breast 115% | MDA-MB-435 melanoma 99.8% | SW-620 colon 93.4% | MCF7 breast 95.7% | HCT-116 colon 83.8% | HCC-2998 colon 107% | KM12 colon 103%

CN1C(=O)/C(=C\c2nc([P+](c3ccccc3)(c3ccccc3)c3ccccc3)c(N3CCOCC3)o2)SC1=S
inactive: T-47D breast 79.4% | BT-549 breast 26.5% | MDA-MB-435 melanoma 60% | SW-620 colon 96.2% | MCF7 breast 85.8% | HCT-116 colon 65.4% | HCC-2998 colon 78% | KM12 colon 43.2%

COc1cc(OC)c(NC(=O)c2cc3ccccc3cc2O)cc1Cl
active: BT-549 breast -25.9%
inactive: T-47D breast 78.7% | MDA-MB-435 melanoma 22.7% | SW-620 colon 21.9% | MCF7 breast 76.1% | HCT-116 colon 18.1% | HCC-2998 colon 61.9% | KM12 colon 18.5%

NC(N)=NCCCCCNc1noc(Cc2c[nH]c3cc(Br)ccc23)n1
inactive: T-47D breast 59.2% | BT-549 breast 66.5% | MDA-MB-435 melanoma 87.7% | SW-620 colon 92.2% | MCF7 breast 77.2% | HCT-116 colon 77.2% | HCC-2998 colon 76.1% | KM12 colon 45.1%

Nc1ncnc2c1C(c1ccc(Br)cc1)c1sc3c(F)cccc3c1O2 (stereo unspecified)
inactive: T-47D breast 74.9% | BT-549 breast 100% | MDA-MB-435 melanoma 107% | SW-620 colon 94.5% | MCF7 breast 55.9% | HCT-116 colon 95% | HCC-2998 colon 120% | KM12 colon 91.8%

O=C(N(c1ccccc1)c1ccccc1)n1cc(I)c2nc(Cl)nc(Cl)c21
inactive: T-47D breast 61.2% | BT-549 breast 47.4% | MDA-MB-435 melanoma 37.4% | SW-620 colon 26% | MCF7 breast 25.5% | HCT-116 colon 25.7% | HCC-2998 colon 93.3% | KM12 colon 44.1%

Nc1nc2ccccc2c2c1S(=O)(=O)c1ccc(Cl)cc1C2=O
active: T-47D breast -0.213% | SW-620 colon 2.06% | MCF7 breast 9.68% | HCT-116 colon 1.05%
inactive: BT-549 breast 24.3% | MDA-MB-435 melanoma 20.5% | HCC-2998 colon 41.5% | KM12 colon 18.4%

CCCC/C=C/[C@@H]1C[C@H]1CCO
inactive: T-47D breast 95.9% | BT-549 breast 96.8% | MDA-MB-435 melanoma 102% | SW-620 colon 102% | MCF7 breast 87.5% | HCT-116 colon 90.6% | HCC-2998 colon 102% | KM12 colon 103%

COC(=O)[C@]1(C)CCC[C@]2(C)[C@H]3C[C@H]4C(C(C)C)=C[C@]3(CC[C@H]21)[C@@H]1C(=O)CC[C@H](OCCC#N)[C@@H]14
inactive: T-47D breast 66.4% | BT-549 breast 87.5% | MDA-MB-435 melanoma 84.9% | SW-620 colon 86.4% | MCF7 breast 59.5% | HCT-116 colon 77.6% | HCC-2998 colon 96.4% | KM12 colon 82%

CCOC(=O)Cc1cnc(N/N=C(\C)c2cc3ccccc3o2)s1
inactive: T-47D breast 70.5% | BT-549 breast 109% | MDA-MB-435 melanoma 108% | SW-620 colon 96.9% | MCF7 breast 81.3% | HCT-116 colon 96.4% | HCC-2998 colon 105% | KM12 colon 96.3%

COc1ccccc1N1CCCCC1
inactive: T-47D breast 99.1% | BT-549 breast 96% | MDA-MB-435 melanoma 112% | SW-620 colon 99.9% | MCF7 breast 96.3% | HCT-116 colon 102% | HCC-2998 colon 110% | KM12 colon 107%

CCOC(=O)C1=C(c2ccccc2)N=C2SC=C(c3ccc(Cl)cc3)N2C1c1ccc(Br)cc1 (stereo unspecified)
inactive: T-47D breast 52.2% | BT-549 breast 84.3% | MDA-MB-435 melanoma 94.3% | SW-620 colon 78.9% | MCF7 breast 75.2% | HCT-116 colon 64.9% | HCC-2998 colon 90.5% | KM12 colon 78.1%

N#CC1=C(c2ccccc2)Nc2c(c(-c3ccc(Cl)cc3)nn2-c2ccccc2)C12C(=O)Nc1ccc(Cl)cc12 (stereo unspecified)
inactive: T-47D breast 55.8% | BT-549 breast 76.2% | MDA-MB-435 melanoma 45.3% | SW-620 colon 85.9% | MCF7 breast 54.9% | HCT-116 colon 65.5% | HCC-2998 colon 90.6% | KM12 colon 83%

Cc1ccc2c(n1)C(=O)C(Br)=C(CC(C)C)C2=O
inactive: T-47D breast 82% | BT-549 breast 99.4% | MDA-MB-435 melanoma 104% | SW-620 colon 64% | MCF7 breast 93.2% | HCT-116 colon 61.6% | HCC-2998 colon 105% | KM12 colon 99.3%

Cn1cc(-c2csc(-c3c[nH]c4ccc(Br)cc34)n2)c2ccnc(Cl)c21
inactive: T-47D breast 25.9% | BT-549 breast 84.1% | MDA-MB-435 melanoma 78.5% | MCF7 breast 46.6% | HCT-116 colon 49.8% | HCC-2998 colon 82.9% | KM12 colon 50.8%
active: SW-620 colon 8.27%

CCN(C)S(=O)(=O)Nc1cccc(Nc2ncnc3cc(NC(=O)CCl)ccc23)c1Cl
active: BT-549 breast -4.04% | MDA-MB-435 melanoma -5.32% | SW-620 colon -53.5% | MCF7 breast -5.68% | HCT-116 colon 0.862% | KM12 colon 1.71%
inactive: T-47D breast 16% | HCC-2998 colon 39.1%

COc1ccc(C(=O)/C=C/c2c(C(F)(F)F)nc3ccccn23)cc1OC
inactive: MDA-MB-435 melanoma 10.4%
active: T-47D breast -10.7% | BT-549 breast 4.31% | SW-620 colon -4.44% | MCF7 breast 8.07% | HCT-116 colon -34.1% | HCC-2998 colon -9.15% | KM12 colon 3.34%

Source: PubChem BioAssay (NCI)
